Experimental data as given in ChEMBL document CHEMBL2218924, “A broad activity screen in support of a chemogenomic map for kinase signalling research and drug discovery” (Biochem J, 2013).

What was measured:
[1] = target: Focal adhesion kinase 1 (Homo sapiens) (UniProt Q05397); settings: at 10 µM
[2] = target: Fibroblast growth factor receptor 1 (Homo sapiens) (UniProt P11362); settings: at 1 µM
[3] = target: Fibroblast growth factor receptor 1 (Homo sapiens) (UniProt P11362); settings: at 10 µM
[4] = target: Fibroblast growth factor receptor 2 (Homo sapiens) (UniProt P21802); settings: at 1 µM
[5] = target: Fibroblast growth factor receptor 2 (Homo sapiens) (UniProt P21802); settings: at 10 µM
[6] = target: Fibroblast growth factor receptor 3 (Homo sapiens) (UniProt P22607); settings: at 1 µM
[7] = target: Fibroblast growth factor receptor 3 (Homo sapiens) (UniProt P22607); settings: at 10 µM
[8] = target: Fibroblast growth factor receptor 4 (Homo sapiens) (UniProt P22455); settings: at 1 µM
[9] = target: Fibroblast growth factor receptor 4 (Homo sapiens) (UniProt P22455); settings: at 10 µM
[10] = target: Tyrosine-protein kinase Fer (Homo sapiens) (UniProt P16591); settings: at 1 µM
[11] = target: Tyrosine-protein kinase Fer (Homo sapiens) (UniProt P16591); settings: at 10 µM
[12] = target: Tyrosine-protein kinase Fes/Fps (Homo sapiens) (UniProt P07332); settings: at 1 µM
[13] = target: Tyrosine-protein kinase Fgr (Homo sapiens) (UniProt P09769); settings: at 1 µM
[14] = target: Tyrosine-protein kinase Fgr (Homo sapiens) (UniProt P09769); settings: at 10 µM
[15] = target: Vascular endothelial growth factor receptor 1 (Homo sapiens) (UniProt P17948); settings: at 1 µM
[16] = target: Vascular endothelial growth factor receptor 1 (Homo sapiens) (UniProt P17948); settings: at 10 µM
[17] = target: Receptor-type tyrosine-protein kinase FLT3 (Homo sapiens) (UniProt P36888); settings: at 1 µM
[18] = target: Receptor-type tyrosine-protein kinase FLT3 (Homo sapiens) (UniProt P36888); settings: at 10 µM
[19] = target: Vascular endothelial growth factor receptor 3 (Homo sapiens) (UniProt P35916); settings: at 1 µM
[20] = target: Tyrosine-protein kinase Fes/Fps (Homo sapiens) (UniProt P07332); settings: at 10 µM

Focal adhesion kinase 1 (Homo sapiens), sequence (Q05397 2-1052 limits assumed): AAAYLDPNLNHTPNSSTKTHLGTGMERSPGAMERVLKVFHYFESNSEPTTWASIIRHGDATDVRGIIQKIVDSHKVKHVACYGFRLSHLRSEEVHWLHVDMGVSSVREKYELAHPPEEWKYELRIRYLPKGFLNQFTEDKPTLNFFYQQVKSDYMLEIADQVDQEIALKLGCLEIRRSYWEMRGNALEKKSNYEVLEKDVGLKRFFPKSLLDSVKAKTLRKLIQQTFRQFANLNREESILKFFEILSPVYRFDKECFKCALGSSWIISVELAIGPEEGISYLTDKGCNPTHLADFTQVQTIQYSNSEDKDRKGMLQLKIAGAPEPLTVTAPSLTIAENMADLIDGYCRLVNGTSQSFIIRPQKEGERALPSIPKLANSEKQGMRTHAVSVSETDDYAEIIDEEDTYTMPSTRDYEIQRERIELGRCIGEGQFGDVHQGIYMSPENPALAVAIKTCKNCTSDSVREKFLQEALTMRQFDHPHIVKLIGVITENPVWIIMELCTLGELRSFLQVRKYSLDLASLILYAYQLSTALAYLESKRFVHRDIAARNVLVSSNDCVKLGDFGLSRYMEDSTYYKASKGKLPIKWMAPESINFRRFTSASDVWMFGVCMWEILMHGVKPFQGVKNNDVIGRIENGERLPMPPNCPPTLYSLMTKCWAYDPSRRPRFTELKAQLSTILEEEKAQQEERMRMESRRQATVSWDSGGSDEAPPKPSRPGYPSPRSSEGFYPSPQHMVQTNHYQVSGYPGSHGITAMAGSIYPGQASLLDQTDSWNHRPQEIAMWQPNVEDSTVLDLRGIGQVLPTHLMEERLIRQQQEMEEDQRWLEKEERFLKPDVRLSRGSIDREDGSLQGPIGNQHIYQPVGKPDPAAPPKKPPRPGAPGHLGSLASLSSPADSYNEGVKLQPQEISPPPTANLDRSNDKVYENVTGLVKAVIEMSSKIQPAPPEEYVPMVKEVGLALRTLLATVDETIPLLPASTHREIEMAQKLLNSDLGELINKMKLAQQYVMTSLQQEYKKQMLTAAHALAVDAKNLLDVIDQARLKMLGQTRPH
Vascular endothelial growth factor receptor 3 (Homo sapiens), sequence (P35916 whole entry): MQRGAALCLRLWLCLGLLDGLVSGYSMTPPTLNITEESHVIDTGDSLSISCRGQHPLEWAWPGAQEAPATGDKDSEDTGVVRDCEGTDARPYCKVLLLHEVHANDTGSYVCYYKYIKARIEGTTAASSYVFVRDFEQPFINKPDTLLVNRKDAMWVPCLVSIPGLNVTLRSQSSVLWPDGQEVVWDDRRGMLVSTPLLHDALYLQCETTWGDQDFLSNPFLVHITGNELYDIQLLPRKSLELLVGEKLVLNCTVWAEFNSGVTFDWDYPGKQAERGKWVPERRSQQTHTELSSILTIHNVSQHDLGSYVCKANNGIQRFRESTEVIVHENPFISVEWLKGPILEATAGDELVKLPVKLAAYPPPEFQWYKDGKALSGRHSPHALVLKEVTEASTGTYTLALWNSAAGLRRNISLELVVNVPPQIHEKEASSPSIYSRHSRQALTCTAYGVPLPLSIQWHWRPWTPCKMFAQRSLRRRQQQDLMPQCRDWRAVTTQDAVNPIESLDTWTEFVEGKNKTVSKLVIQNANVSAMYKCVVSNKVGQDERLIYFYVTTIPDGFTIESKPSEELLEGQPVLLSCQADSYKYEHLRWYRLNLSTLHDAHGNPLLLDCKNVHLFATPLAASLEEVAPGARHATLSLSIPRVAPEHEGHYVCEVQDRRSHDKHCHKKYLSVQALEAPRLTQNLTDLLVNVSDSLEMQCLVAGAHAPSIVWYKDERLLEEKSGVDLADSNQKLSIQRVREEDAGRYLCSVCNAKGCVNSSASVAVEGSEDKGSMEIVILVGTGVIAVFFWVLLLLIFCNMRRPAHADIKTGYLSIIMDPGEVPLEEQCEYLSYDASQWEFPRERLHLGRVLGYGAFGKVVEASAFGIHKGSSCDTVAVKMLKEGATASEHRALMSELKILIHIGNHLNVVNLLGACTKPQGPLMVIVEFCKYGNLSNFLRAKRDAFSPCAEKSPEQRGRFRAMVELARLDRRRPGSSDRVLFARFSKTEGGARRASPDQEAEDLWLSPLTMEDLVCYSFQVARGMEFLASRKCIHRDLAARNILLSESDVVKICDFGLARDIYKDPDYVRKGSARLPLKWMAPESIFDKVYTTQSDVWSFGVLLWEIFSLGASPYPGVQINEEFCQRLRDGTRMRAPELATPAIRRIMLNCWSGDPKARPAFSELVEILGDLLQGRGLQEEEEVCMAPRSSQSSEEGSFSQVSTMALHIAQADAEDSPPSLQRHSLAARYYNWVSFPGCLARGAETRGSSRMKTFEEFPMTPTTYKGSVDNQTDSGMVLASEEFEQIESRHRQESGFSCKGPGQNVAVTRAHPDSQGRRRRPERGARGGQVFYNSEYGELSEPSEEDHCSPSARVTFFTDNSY
Tyrosine-protein kinase Fgr (Homo sapiens), sequence (P09769 2-529 limits assumed): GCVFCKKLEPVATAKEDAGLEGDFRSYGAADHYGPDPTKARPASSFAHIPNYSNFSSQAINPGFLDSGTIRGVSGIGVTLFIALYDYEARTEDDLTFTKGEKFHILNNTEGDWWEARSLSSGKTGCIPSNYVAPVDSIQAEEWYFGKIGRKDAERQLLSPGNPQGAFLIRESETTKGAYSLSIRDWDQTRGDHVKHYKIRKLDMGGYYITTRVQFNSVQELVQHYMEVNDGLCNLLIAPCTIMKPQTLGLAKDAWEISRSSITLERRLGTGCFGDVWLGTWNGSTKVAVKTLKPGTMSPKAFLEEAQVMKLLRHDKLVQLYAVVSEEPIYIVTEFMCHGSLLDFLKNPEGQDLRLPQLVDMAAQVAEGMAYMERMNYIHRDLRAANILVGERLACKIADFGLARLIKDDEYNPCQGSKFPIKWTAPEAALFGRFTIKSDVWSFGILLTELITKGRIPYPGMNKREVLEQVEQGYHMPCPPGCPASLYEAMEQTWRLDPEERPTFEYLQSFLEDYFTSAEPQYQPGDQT
Fibroblast growth factor receptor 1 (Homo sapiens), sequence (P11362 22-822 limits assumed): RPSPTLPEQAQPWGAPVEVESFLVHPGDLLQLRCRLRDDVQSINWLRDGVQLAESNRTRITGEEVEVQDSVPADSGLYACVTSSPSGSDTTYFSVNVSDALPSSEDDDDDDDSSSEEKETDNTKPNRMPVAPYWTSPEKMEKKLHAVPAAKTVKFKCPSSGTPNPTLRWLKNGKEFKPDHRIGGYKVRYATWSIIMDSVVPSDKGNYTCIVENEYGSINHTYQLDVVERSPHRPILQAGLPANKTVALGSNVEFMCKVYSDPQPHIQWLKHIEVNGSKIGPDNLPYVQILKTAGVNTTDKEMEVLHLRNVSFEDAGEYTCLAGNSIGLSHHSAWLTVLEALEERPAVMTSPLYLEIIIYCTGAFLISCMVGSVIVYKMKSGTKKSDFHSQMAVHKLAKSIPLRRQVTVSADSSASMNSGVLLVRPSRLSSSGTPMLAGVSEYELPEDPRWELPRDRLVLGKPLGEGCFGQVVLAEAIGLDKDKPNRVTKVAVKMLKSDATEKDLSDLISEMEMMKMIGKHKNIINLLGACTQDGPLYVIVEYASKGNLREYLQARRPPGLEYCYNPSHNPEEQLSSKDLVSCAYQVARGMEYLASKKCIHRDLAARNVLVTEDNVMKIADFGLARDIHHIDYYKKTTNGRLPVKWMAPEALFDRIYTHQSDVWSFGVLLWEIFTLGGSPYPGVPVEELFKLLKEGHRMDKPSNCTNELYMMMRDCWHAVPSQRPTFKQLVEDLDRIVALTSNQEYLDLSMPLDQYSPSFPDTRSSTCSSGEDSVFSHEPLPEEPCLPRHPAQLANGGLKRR
Vascular endothelial growth factor receptor 1 (Homo sapiens), sequence (P17948 whole entry): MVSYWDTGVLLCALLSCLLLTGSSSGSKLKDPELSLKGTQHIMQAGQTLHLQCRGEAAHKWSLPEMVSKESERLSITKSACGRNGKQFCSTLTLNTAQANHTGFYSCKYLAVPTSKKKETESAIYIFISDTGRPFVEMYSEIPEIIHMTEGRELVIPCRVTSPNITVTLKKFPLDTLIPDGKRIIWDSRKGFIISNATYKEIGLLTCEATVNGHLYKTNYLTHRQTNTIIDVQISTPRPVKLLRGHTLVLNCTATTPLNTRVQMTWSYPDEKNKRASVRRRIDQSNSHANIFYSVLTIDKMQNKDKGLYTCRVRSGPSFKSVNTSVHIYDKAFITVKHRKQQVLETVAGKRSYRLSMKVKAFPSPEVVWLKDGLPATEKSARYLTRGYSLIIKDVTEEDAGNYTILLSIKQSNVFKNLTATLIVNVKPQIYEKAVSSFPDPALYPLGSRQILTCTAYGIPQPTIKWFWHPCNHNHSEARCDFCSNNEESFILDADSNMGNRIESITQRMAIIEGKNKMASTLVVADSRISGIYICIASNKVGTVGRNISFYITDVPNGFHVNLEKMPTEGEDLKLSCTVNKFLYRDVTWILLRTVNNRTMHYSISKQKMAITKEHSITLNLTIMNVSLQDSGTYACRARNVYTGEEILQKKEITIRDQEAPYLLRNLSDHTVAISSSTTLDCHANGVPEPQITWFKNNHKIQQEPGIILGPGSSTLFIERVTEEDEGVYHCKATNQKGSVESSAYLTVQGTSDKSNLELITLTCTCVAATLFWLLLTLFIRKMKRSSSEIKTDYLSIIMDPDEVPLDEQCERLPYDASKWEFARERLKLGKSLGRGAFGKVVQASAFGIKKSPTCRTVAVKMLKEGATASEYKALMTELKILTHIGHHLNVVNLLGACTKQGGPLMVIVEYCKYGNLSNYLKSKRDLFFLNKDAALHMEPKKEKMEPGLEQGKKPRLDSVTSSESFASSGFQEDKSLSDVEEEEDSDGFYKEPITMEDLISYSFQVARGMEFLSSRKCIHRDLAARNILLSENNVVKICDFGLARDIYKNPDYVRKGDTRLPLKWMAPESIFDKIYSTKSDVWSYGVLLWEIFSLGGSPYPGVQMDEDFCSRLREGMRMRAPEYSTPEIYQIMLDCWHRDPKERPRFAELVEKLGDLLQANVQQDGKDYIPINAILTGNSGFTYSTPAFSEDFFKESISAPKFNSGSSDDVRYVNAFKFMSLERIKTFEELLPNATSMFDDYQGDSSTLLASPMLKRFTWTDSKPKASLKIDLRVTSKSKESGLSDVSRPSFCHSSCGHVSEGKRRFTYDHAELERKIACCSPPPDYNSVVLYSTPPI

SMILES | residual activity [1] | residual activity [2] | residual activity [3] | residual activity [4] | residual activity [5] | residual activity [6] | residual activity [7] | residual activity [8] | residual activity [9] | residual activity [10] | residual activity [11] | residual activity [12] | residual activity [13] | residual activity [14] | residual activity [15] | residual activity [16] | residual activity [17] | residual activity [18] | residual activity [19] | residual activity [20]
COc1ccc(C(=O)Nc2sc3c(c2C(N)=O)CCCC3)cc1OC | 78% | 87% | 118% | 86% | 99% | 104% | 109% | 107% | 99% | 108% | 91% | 123% | 110% | 93% | 72% | 81% | 32% | 35% | 10% | 
Oc1ccc(Nc2nc(-c3ccc(Cl)cc3)cs2)cc1 | 94% | 128% | 86% | 119% | 93% | 132% | 137% | 125% | 118% | 94% | 100% | 106% | 96% | 93% | 99% | 77% | 70% | 56% | 45% | 95%
Cc1cc2ncc(-c3ccccc3)nc2cc1C | 92% | 86% | 101% |  | 102% | 85% | 95% | 134% | 93% |  |  | 107% |  | 91% | 85% | 83% | 47% | 25% | 58% | 93%
c1ccc(-c2n[nH]cc2-c2ccnc3ccccc23)nc1 |  | 80% | 72% | 101% | 97% |  |  |  |  |  |  | 107% | 90% | 51% | 36% | 7% | 48% | 23% | 37% | 80%
N#C/C(=C(\N)Sc1ccc(N)cc1)c1ccccc1C(F)(F)F | 95% | 112% | 83% | 100% |  | 102% | 93% | 86% | 90% | 88% | 79% | 93% | 88% | 73% | 83% | 38% | 62% | 59% | 65% | 100%
CO[C@@H]1[C@H](N(C)C(=O)c2ccccc2)C[C@H]2O[C@]1(C)n1c3ccccc3c3c4c(c5c6ccccc6n2c5c31)C(=O)NC4 | 37% | 5% | -4% | 21% | 7% | 34% | 19% | 71% | 41% | 26% | 14% | 15% | 7% | 4% | 4% | 1% |  |  | 1% | 9%
COc1cc2ncc(-c3ccccc3)nc2cc1OC | 95% |  |  | 100% | 93% |  |  |  |  |  | 99% | 126% |  |  | 95% | 67% | 57% | 16% | 71% | 87%
CO[C@H]1[C@@H](OC)C[C@H](C)[C@@H](OC)C2=CC(=O)C=C(NC(=O)/C(C)=C/C=C/[C@H](OC)[C@@H](OC(N)=O)/C(C)=C/[C@@H]1C)C2=O | 91% | 82% | 93% | 104% | 105% | 112% | 102% | 109% | 94% | 110% | 99% | 111% | 99% | 100% | 86% | 95% | 85% | 76% | 92% | 
CC(=O)c1ccc(N2CCOCC2)cc1O | 94% | 97% |  |  |  | 98% | 128% |  |  |  |  | 133% | 110% | 102% | 106% | 97% | 102% | 86% | 93% | 94%
CC(C)n1cnc2/c(=N/c3cccc(Cl)c3)nc(NCCO)[nH]c21 | 11% | 87% | 19% | 101% | 37% | 106% | 59% | 114% | 110% |  | 47% | 58% | 48% | 12% | 68% | 30% | 20% | 1% | 42% | 12%
COc1ccc(S(=O)(=O)N(CCO)c2ccccc2CN(C)C/C=C/c2ccc(Cl)cc2)cc1 | 70% | 108% | 64% | 110% | 81% | 125% | 89% | 129% | 92% | 94% | 91% | 96% | 95% | 80% | 100% | 92% | 104% | 62% | 90% | 89%
Cc1cncc2cccc(S(=O)(=O)N3CCCN(C(=O)CN)C[C@H]3C)c12 |  | 76% | 20% |  |  |  | 93% |  |  |  |  |  | 99% | 53% | 82% | 63% | 100% | 86% | 78% | 
Cc1ccc(S(=O)(=O)/C=C/C#N)cc1 | 102% | 91% | 82% | 108% | 89% | 118% | 118% | 115% | 106% | 101% | 99% | 97% | 108% | 105% | 96% | 100% |  | 89% | 98% | 108%
